# Test system: RARb:RXRa (NR concentration 270 nM, RXRa partner concentration 90 nM)
# Test: PBM binding z-score (relative to random genomic background probes); higher = stronger binding; sequences stand for … in GC…GCGATTGACAGCGTAGAATGAAGG
# Summary of the method: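 Regression normalization was applied to scanned fluorescence from custom Agilent 4×180K protein-binding microarrays. Before scanning, arrays were incubated 1 h with ligand-free nuclear receptor dimers, and binding was detected with antibodies against each partner (one per run). Binding z-scores use the random background probes as reference.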
row,Sequence,PBM binding z-score
1,TCAGAGAGGTGAAGGTAACTCAGGTACGCAGTCG,2.07
2,GGTAGTTGGTCAGTAAAAGGTCACACACCGGTCG,4.28
3,GTACCAAGGTGAATAGTTCGTTGATGAGTAGGCG,1.94
4,TCTATTAGTTGAATAGGGCAACCGAAACAGCGGA,1.13
5,CAAACTAGGTCACAGAGCTCAAAGTCCGTGCGTA,4.13
6,ATCTCTTGGTAACAAGTTCAGTGAAAGAGAGGAC,1.37
7,TCAGACAGGTCAAGGTAACTCAGGTACGCAGTCG,4.31
8,TCGAGTAGGTTAGTCGGGGCGTTCAGCCAACATA,0.0731
9,TCTGCTAGGTCAGTTGGTCAGCTCACGAGCTGCC,3.18
10,AGAACGAGGGCACGCTGAGTTGATTGCAGAGTAG,2.36
11,AGAACGAGGGCACGCTGAGTAGATAGCAGAGTAG,2.4
12,ATATGTAGGTTACATCCGGGTCATTCCGGCTATG,2.14
13,AGAACGCGGGCACGCTGAGTTGATAGCAGAGTAG,0.31
14,TCTTGTAGATCAATAGAGGCTAAGAAAGTGCGCT,0.203
15,CCTAGCAGGCCAATCTGGGTCACTGAAGGCTTGA,1.64
16,CCTTACGGGTCACGAGGTTACAGCACGACGAGCG,4.71
17,TCTTGTAGATCAGCAGGTGAAGAAAGCTGGCCAA,-0.138
18,ACTATTAGCTGACTTAGGGCAACCGATACGACGC,0.676
19,AGAACGAGGGCAATGAGTTGATCGCACGGGTGGC,2
20,TTACCAAGGTGAAGGTCGTCGATCCCTCTGTAGA,2.36

row,Sequence,PBM binding z-score
1,CTCGAAAGGTCGGTTGAGGTGAATATACGGATAA,3.27
2,CGTCCAAGGTCAAGGCTAGGTCAGTGAAAGCATT,5.43
3,ACTAGCAGGCAAAGGGTCACTCAAGATTAGTCCG,3.42
4,TCTTGTAGAACAAAGGTTAAGAAAGCCGAAGCCT,1.81
5,TAACCTAGGTCATGGGCCAGTATACCACGCGAAC,4.08
6,CTACCAAGGTGAACAAGGTCGTTGCTTACTATTC,2.23
7,TGTGCTAGGTCAGTTGGTCAGCTAACGAGCTGCC,3.26
8,TCTGGTTGGTCACGGAGGTCACACACGACGGGTA,4
9,AGTCAAAGTTCATCTAGGTGACGTAAGATATGCT,4.8
10,GCTCTTAGTTGAAAGGGCAACCGAATGATTCTCG,2.08
11,CGTCCAAGGTCAGGGTCAGTGAAAGAGACTCGAA,5.2
12,TCATATAGCTAAAGGTGAAAGTCGAACGATATGA,1.62
13,AGAATGAGGTTACCAAAGATCAGGTAAACGCTTG,2.09
14,GCTGCTAGGTCAACTGATGGTTAGCTAAAGCTCG,4.31
15,TCGAGTAGGTTACTCGGGGCATTCAGCCAACATA,0.57
16,AGAAGGAGGGCACGCTGAGTTGATAGCAGAGTAG,2.32
17,GCATATAGGTAATACATGGTGAAAGTCCGATTGT,-0.202
18,GCTATTAGTTGAAAAGGCAACCGAATGATTCTCG,0.109
19,CAAACTAGGTCAAGGTCAACGTCGGTTTGTGCCA,5.36
20,GCTTGTAAATCAAGGTTAAGAAAGACTAAGCTAA,0.808
